Assay results reported in PubChem BioAssay AID602182 (The Scripps Research Institute Molecular Screening Center, 2012).
This is one part of the list. Active and inactive are the calls of the source. No rule for the calls is given here.

Assay: quenching of GFP signal – biochemical, fluorescence, artefact control for Rin1-Abl interaction inhibitor project, dose response (AID 602182);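 also: ABL1-eGFP fusion protein alone without its RIN1 binding partner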
Conditions: GFP fluorescence interference/quenching counterscreen
In the case of CCOC(=O)N1CCN(C(=O)C2CCN(c3ncnc4c3sc3cccc(F)c34)CC2)CC1, the IC50 is reported as > 67.6 µM (inactive). In the case of C[C@@H]1CN([C@H](C)CO)S(=O)(=O)c2ccc(C#C[C@@H](C)O)cc2O[C@@H]1CN(C)Cc1ccc(-c2ccccc2)cc1, the IC50 is reported as > 67.5 µM (inactive). In the case of C=CCn1c2ccccc2c2nnc(SCc3[nH]c(=O)[nH]c3C(=O)CCCCC(=O)OCC)nc21, the IC50 is reported as > 67.5 µM (inactive). In the case of CC(OC(=O)c1ccccc1NCCO)C(=O)Nc1ccnn1C(C)C (stereo not drawn), the IC50 is reported as > 67.5 µM (inactive). In the case of CN(Cc1c(F)cccc1Cl)C(=O)CNC(=O)c1ccc2c(c1)OCO2, the IC50 is reported as > 67.6 µM (inactive). For CN(C(=O)c1ccc(NC(=O)Cc2cccc(NC(=O)C3CCN(C(=O)c4ccccc4)CC3)c2)cc1)C1CC1, the IC50 was > 67.6 µM (inactive). With Cc1ccccc1CN1C[C@@H]2C[C@@H](c3ccc4nsnc4c3)N3CCC[C@@]23C1=O the IC50 was > 67.5 µM (inactive). With Nc1cc(=O)c2[nH]cnc2[nH]1 the IC50 was > 67.7 µM (inactive).
